Data taken from PubChem BioAssay (NCI).
Compounds without any hit were thinned out: in the full panel of roughly 83,000, 20% have a hit.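 In brief: 96-well plates, 48 h treatment, single concentration, percent growth endpoint.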 Values without a mark were called inactive. Active and inactive are the calls of the source. The calls were made as follows: active = growth percent below 10; inactive = the rest.

system: SK-MEL-2 melanoma; assay: NCI-60 one-dose screen, 48 h (100 = growth as untreated, 0 = no growth, -100 = all killed); settings: 10 µM

SMILES | growth
O=C(/C=C/c1ccc(Br)cc1)c1nc2ccccc2n1Cc1ccc(Br)cc1 | 2.53% (active)
COC(=O)CCn1c(-c2ccc(-n3cc(-c4ccc(O[C@H]5O[C@@H]6OC7(C)CC[C@H]8[C@H](C)CC[C@@H]([C@H]5C)[C@@]68OO7)cc4)nn3)cc2)nc2ccccc21 | -6.2% (active)
CC1=C(C=O)C2=C(C)C3(CC3)[C@@](C)(O)C(=O)C2=C1 | 8.32% (active)
N#C[Se]CC(=O)Nc1cccc(C(F)(F)F)c1 | -31.1% (active)
CCC[Se]C(=O)c1ccc(C(=O)[Se]CCC)s1 | -24.1% (active)
C[C@H]1[C@@H](CC(=O)N[C@@H](Cc2coc3ccccc23)B(O)O)O[C@@H]2OC3(C)CC[C@H]4[C@H](C)CC[C@@H]1[C@@]24OO3 | -53.6% (active)
O=C(/C=C/c1ccco1)c1nc2ccccc2n1Cc1ccc(F)cc1 | 69.9%
COC(=O)C[C@](O)(CCC(C)C)C(=O)O[C@H]1C(OC)=C[C@@]23CCCN2CCc2cc4c(cc2[C@@H]13)OCO4 | -46.4% (active)
C[C@H]1[C@H](OC(=O)CCC(=O)N(CCCc2cn(-c3ccc(C#N)cc3)nn2)CCNc2ccnc3cc(Cl)ccc23)O[C@@H]2OC3(C)CC[C@H]4[C@H](C)CC[C@@H]1[C@@]24OO3 | 31.4%

system: EKVX NSCLC; assay: as above; settings: 10 µM

SMILES | growth
CC1=C(CCC=O)C2=C(C)C3(CC3)[C@@](C)(O)C(=O)C2=C1 | -81.6% (active)
O=C(/C=C/c1ccc(Cl)cc1)c1nc2ccccc2n1Cc1ccc(F)cc1 | 20.4%
C[C@H]1[C@@H](Oc2ccc(-c3cn(-c4ccnc5cc(Cl)ccc45)nn3)cc2)O[C@@H]2OC3(C)CC[C@H]4[C@H](C)CC[C@@H]1[C@@]24OO3 | 29.7%
COC(=O)c1ccc(-n2cc(CCCN(CCNc3ccnc4cc(Cl)ccc34)C(=O)CCC(=O)O[C@@H]3O[C@@H]4OC5(C)CC[C@H]6[C@H](C)CC[C@@H]([C@H]3C)[C@@]46OO5)nn2)cc1 | 49.4%
O=C(/C=C/c1cccc(Br)c1)c1nc2ccccc2n1Cc1ccc(F)cc1 | 20.1%
O=C(/C=C/c1ccc(F)cc1)c1nc2ccccc2n1Cc1ccc(F)cc1 | 13.6%
O=C(/C=C/c1ccccc1)c1nc2ccccc2n1Cc1ccc(Br)cc1 | -89.2% (active)
COc1ccc(OC)c(/C=C/C(=O)c2nc3ccccc3n2Cc2ccc(F)cc2)c1 | -62.1% (active)
O=C(/C=C/c1ccc(F)cc1)c1nc2ccccc2n1Cc1ccc(Br)cc1 | -91.5% (active)
CC(C)N=C([Se])NC(=O)c1cccs1 | 14.7%
Cc1ccc2[nH]c(=S)n(-c3ccc(F)cc3)c(=O)c2c1 | 95.1%
C#CC[Se]C(=O)c1ccc2n[se]nc2c1 | 13.8%
O=C(/C=C/c1ccc(Br)cc1)c1nc2ccccc2n1Cc1ccc(Br)cc1 | 1.19% (active)
C[C@H]1[C@@H](CC(=O)N[C@@H](Cc2coc3ccccc23)B(O)O)O[C@@H]2OC3(C)CC[C@H]4[C@H](C)CC[C@@H]1[C@@]24OO3 | 7.62% (active)
O=C(/C=C/c1ccco1)c1nc2ccccc2n1Cc1ccc(F)cc1 | 58.9%
